Test results published in PubChem BioAssay AID1259400 (National Center for Advancing Translational Sciences (NCATS), 2018).
Values joined by “and” are separate entries in the source; they are usually repeats but may differ in a detail not shown here. Equal entries are not always repeated. The whole screen tested about 350,000 compounds, of which about 2,100 (0.6%) were called active. Roughly 1% stayed inconclusive and do not appear here.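 Rule for the calls: active = activity change of -60% or lower, but not beyond a set lower limit; inconclusive = change between -60% and -40%, or beyond the set limit; inactive = change above -40%.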 The sample as a whole holds a higher share of actives than the screen did. Some structures have more than one record in an assay (separate samples or runs), and their calls can disagree.

Biological target: Relaxin receptor 1 (Homo sapiens) (UniProt Q9HBX9)
Assay: qHTS Assay for Antagonists of the Relaxin Receptor RXFP1
Conditions: HEK293-RXFP1, relaxin-stimulated cAMP HTRF, 30 min; at 57.5 µM; stronger effect = lower value
% is set by controls: 0 for no effect and ±100 for the full control effect.

Relaxin receptor 1 (Homo sapiens), sequence (Q9HBX9 whole entry, looked up): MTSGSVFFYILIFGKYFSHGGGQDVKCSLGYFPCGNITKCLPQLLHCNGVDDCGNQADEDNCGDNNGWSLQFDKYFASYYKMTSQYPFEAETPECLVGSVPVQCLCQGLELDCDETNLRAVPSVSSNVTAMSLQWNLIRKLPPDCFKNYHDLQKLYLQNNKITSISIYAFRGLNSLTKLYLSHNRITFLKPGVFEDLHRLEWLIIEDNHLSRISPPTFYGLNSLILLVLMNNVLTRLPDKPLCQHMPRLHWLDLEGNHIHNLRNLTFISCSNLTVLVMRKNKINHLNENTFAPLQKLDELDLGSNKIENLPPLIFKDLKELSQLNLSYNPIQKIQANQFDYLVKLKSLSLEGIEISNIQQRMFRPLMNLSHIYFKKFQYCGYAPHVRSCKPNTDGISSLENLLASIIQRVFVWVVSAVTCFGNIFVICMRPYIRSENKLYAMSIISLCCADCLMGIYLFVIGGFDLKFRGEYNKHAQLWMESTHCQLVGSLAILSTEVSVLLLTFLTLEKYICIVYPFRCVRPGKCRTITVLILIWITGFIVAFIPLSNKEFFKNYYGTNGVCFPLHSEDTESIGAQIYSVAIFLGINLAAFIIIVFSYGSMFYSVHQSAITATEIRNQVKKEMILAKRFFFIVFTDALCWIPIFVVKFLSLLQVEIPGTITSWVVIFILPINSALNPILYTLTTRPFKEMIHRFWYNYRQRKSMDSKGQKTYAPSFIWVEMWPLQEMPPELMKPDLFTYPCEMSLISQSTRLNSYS

| Structure (SMILES) | activity change, negative = inhibition |
| --- | --- |
| CCOc1ccc(CNC(=O)C2CCCN(S(=O)(=O)N(CC)c3ccc(OCC)cc3)C2)cc1 (configuration not stated) | -7.3% (inactive) |
| Cc1c(C)n(Cc2ccc(Cl)cc2)c2ccc(C(=O)NCCc3ccc(S(N)(=O)=O)cc3)cc12 | -10.3% (inactive) |
| O=c1cnnc(Nc2ccccc2)[nH]1 | 9% (inactive) |
| CC(C)(C)CC(C)(C)NCC(O)COCCOc1ccc(Br)cc1 (configuration not stated) | -90.2% (active) |
| CCOc1ccc(N(CC)S(=O)(=O)N2CCCC(C(=O)NCc3ccc(Cl)cc3)C2)cc1 (configuration not stated) | -18.5% (inactive) |
| CCN1CCN(c2ncnc3c2cnn3-c2ccc(C)c(C)c2)CC1 | -9.99% (inactive) |
| CCCn1c2ccccc2c2cnn(CC(=O)N3CCCC(C(=O)OCC)C3)c(=O)c21 (configuration not stated) | 3.38% (inactive) |
| Cc1ccccc1-n1nnc2c(=O)oc3ccccc3c21 | -91.4% (active) |
| CCN(CC)CCCNC(=O)c1ccc2c(=O)n(Cc3ccc4c(c3)OCO4)c(=S)[nH]c2c1 | -14.7% (inactive) |
| O=C(c1ccc(F)cc1)N1CCCC(c2nc(-c3cccs3)no2)C1 (configuration not stated) | 2.8% (inactive) |
| O=C(CC1N=C2c3ccccc3N=C(SCc3ccc(F)cc3)N2C1=O)NCc1cccs1 (configuration not stated) | -7.63% (inactive) |
| O=C(NCCN1CCOCC1)c1ccc2c(c1)N(Cc1cccc(Cl)c1)C(=O)c1ccccc1S2(=O)=O | 2.8% (inactive) |
| CN(C)C(=O)COC(=O)c1cccc(S(=O)(=O)N2CC3(C)CC2CC(C)(C)C3)c1 (configuration not stated) | 8.67% (inactive) |
| CC(=O)OC1=C(C(C)=O)N(Cc2ccccc2)S(=O)(=O)c2ccccc21 | -3.88% (inactive) |
| CCCCNC(=O)c1ccc(-n2c(=S)[nH]c3ccccc3c2=O)cc1 | -80.7% (active) |
| COc1cccc(-c2noc(C3CCCN(C(=O)c4ccc(F)cc4)C3)n2)c1 (configuration not stated) | -66.4% (active) |
| NC(=O)COc1ccc(/C=N/NC(=O)C2CCCN2S(=O)(=O)c2ccc(Cl)cc2)cc1 (configuration not stated) | -2.72% (inactive) |
| CCCSc1ncc(Cl)c(C(=O)Nc2c(C(=O)Nc3ccccc3)oc3ccccc23)n1 | 4.58% (inactive) |
| CCN(C(=O)CSc1nnc(C)n2c1cc1occc12)c1ccccc1 | -12.2% (inactive) |
| Cc1c(C)n(Cc2ccc(Cl)cc2)c2ccc(C(=O)N3CCN(c4ccccc4F)CC3)cc12 | -18.8% (inactive) |
| CC(O)COc1ccccc1 (configuration not stated) | 1.89% (inactive) |
| Cc1cc(C)c2oc(C(=O)Nc3ccc(S(=O)(=O)N(C)c4ccccc4)cc3)cc(=O)c2c1 | -2.14% (inactive) |
| Cc1nnnn1/C(=C\c1ccccc1)C(=O)OCC(=O)N1CC2(C)CC1CC(C)(C)C2 (configuration not stated) | -62.1% (active) |
| O=C(N/N=C/c1ccc(O)c(O)c1)C1c2ccccc2Oc2ccccc21 | -17.9% (inactive) |

| Structure (SMILES) | activity change, negative = inhibition |
| --- | --- |
| O=C(/C=C/c1cc2c(cc1Br)OCO2)NCc1ccc(Cl)cc1 | 0.543% (inactive) |
| Cn1cnnc1SCC(=O)Nc1ccc(N2CCOCC2)cc1 | -11.8% (inactive) |
| O=S(=O)(NCCS(=O)(=O)N1CCN(c2ccccc2)CC1)c1ccc(F)cc1 | -74.9% (active) |
| NCC[C@H](O)C(=O)N[C@@H]1C[C@H](N)[C@@H](O[C@H]2O[C@H](CN)[C@@H](O)[C@H](O)[C@@H]2O)[C@H](O)[C@@H]1O[C@H]1O[C@H](CO)[C@@H](O)[C@H](N)[C@@H]1O | -6.65% (inactive) |
| C[C@@H]1CCC[C@H](C)N1CCCC(O)(c1ccccc1)c1ccccn1 (some centres not stated) | 5.21% (inactive) |
| CCc1ccc(NC(=O)C2CCCN2S(=O)(=O)c2ccc3nc(-c4ccccc4)[nH]c3c2)cc1 (configuration not stated) | -3.72% (inactive) |
| CCOC(=O)c1c(C)[nH]c(CCC(=O)NCCCN2CCN(c3cc(C)ccc3C)CC2)c1C | -33.7% (inactive) |
| Fc1cnc(N2CCOCC2)nc1NCc1ccccc1 | 11.7% (inactive) |
| O=C(NNC(=O)c1ccco1)Nc1ccccc1 | -5.56% (inactive) |
| Cc1cc(-c2ccccc2)n2nc(-c3ccccc3)cc2n1 | -15.7% (inactive) |
| CCN1CCN(C(c2ccc(C)cc2)c2c(O)cc(C)n(Cc3ccco3)c2=O)CC1 (configuration not stated) | -15.2% (inactive) |
| O=C1C=C(c2ccc(Cl)cc2)C(=O)N1Nc1ccccc1 | -62.4% (active) |
| Cc1ccc(Cl)cc1N1CCN(C(=O)c2cccn3c(=O)c4cc(Cl)ccc4nc23)CC1 | 3.52% (inactive) |
| O=S(=O)(NCC(c1ccccc1)N1CCc2ccccc21)c1ccccc1 (configuration not stated) | -18.8% (inactive) |
| CCC(=O)N1CCc2cc(Br)cc(S(=O)(=O)CCC(=O)NCCc3ccc(OC)c(OC)c3)c21 | -17.8% (inactive) |
| Cc1cccc(NC(=O)c2nc(S(=O)(=O)Cc3ccccc3)ncc2Cl)c1 | -89.5% (active) |
| O=C(Cn1cc(-c2nnnn2-c2ccc(Cl)cc2)c(=O)c2ccccc21)c1ccccc1 | -98.5% (active) |
| COc1ccccc1N1CCN(S(=O)(=O)CCNC(=O)COc2ccc(F)cc2)CC1 | 8.32% (inactive) |
| CCCC12CN3CC(CCC)(CN(C1)C3c1c[nH]c3ccc(OC)cc13)C2=O (configuration not stated) | -18.6% (inactive) |
| Cc1ccccc1CN1C(=O)c2ccccc2Sc2ccc(C(=O)NCCCN3CCOCC3)cc21 | -22.1% (inactive) and -63.9% (active) |
| O=C(C[n+]1ccc2c(c1)nnn2-c1ccccc1)c1ccc(Cl)cc1 | -11.1% (inactive) |
| COc1ccc(OC)c(C(=O)NC2CCCc3c2cnn3-c2cc(C)cc(C)c2)c1 (configuration not stated) | 2.28% (inactive) |
| CCCC(=O)O[C@]1(C(=O)COC(=O)CC)CC[C@@H]2[C@@H]3CCC4=CC(=O)CC[C@]4(C)[C@H]3[C@@H](O)C[C@@]21C | -16.1% (inactive) |
| O=C(NNc1nc(N2CCCC2)nc(N2CCCC2)n1)c1ccccc1 | -63.3% (active) |

| Structure (SMILES) | activity change, negative = inhibition |
| --- | --- |
| Cc1ccc2nc3c(cc(C(=O)NC4CCCCC4)c(=N)n3C(C)C)c(=O)n2c1 | -8.15% (inactive) |
| COC(=O)c1ccccc1NC(=O)C(Cc1ccccc1)N1Cc2ccccc2C1=O (configuration not stated) | -13.9% (inactive) |
| CCc1nc(-c2cc(S(=O)(=O)N3CCN(c4ccc(OC)cc4)CC3)ccc2OC)no1 | 0.921% (inactive) |
| COC(=O)c1c(C)c(C)nc(N)c1C#N | 9.32% (inactive) |
| COc1ccc(N2CCN(C(=O)CCSCc3ccccc3F)CC2)cc1 | -7.15% (inactive) |
| CCOc1ccccc1C(=O)Nc1ccc(S(=O)(=O)N2CCCCC2c2cccnc2)cc1 (configuration not stated) | -12.4% (inactive) |
| COc1ccccc1N1CCN(CCCNC(=O)c2cnn(-c3ccccc3Cl)c2C2CCN(C(=O)OC(C)(C)C)CC2)CC1 | -27.8% (inactive) |
| OCc1ccc(-c2ccccc2)c(-c2ccccc2)c1 | -64.5% (active) |
| c1ccc2c(NC3C4CC5CC(C4)CC3C5)nc(N3CCOCC3)nc2c1 (configuration not stated) | -78.7% (active) |
| COc1ccc(OC)c(CNC(=O)c2c3c(nc4ccccc24)C(=O)N(C2CCCCC2)C3)c1 | -60.9% (active) |
| CCc1ccc(S(=O)(=O)c2nnn3c2nc(N2CCN(CC)CC2)c2sccc23)cc1 | -12.6% (inactive) |
| O=C(Nc1cccc(Cl)c1)c1csnn1 | -3.98% (inactive) |
| CN1C(=O)c2ccccc2Sc2ccc(NC(=O)Cc3ccc(Cl)cc3)cc21 | -36% (inactive) |
| Cn1cccc1/C=C1\SC(=S)N(NC(=O)c2ccc(Cl)cc2)C1=O | -8.62% (inactive) |
| O=C(OC12CC3CC(CC(C3)C1)C2)c1ccc(NCc2cc(O)ccc2O)cc1 | -37.9% (inactive) |
| CC1(C)OC[C@@H](COC(=O)CCc2ccc(OC[C@@H](O)CNCCNC(=O)N3CCOCC3)cc2)O1 | -4.26% (inactive) |
| Cc1nc(SCC(=O)Nc2ccc(C(=O)O)cc2)n[nH]1 | -9% (inactive) |
| COC(=O)CSc1nnc(-c2cccnc2)o1 | 5.1% (inactive) |
| Cc1ccc(Nc2c(-c3ccc(Cl)cc3)nc3sccn23)c(C)c1 | -23.7% (inactive) |
| O=C(NCCN1CCOCC1)/C(=C/c1ccc(F)cc1)NC(=O)c1ccccc1 | 12.6% (inactive) |
| CCc1ccc(N2C(=O)CN(S(=O)(=O)CC)CC2(C)C(=O)NC2CCCCC2)cc1 (configuration not stated) | 4.08% (inactive) |
| O=C(OCc1ccccc1)c1ccc(O)cc1 | 3.77% (inactive) |
| Cc1nnc(C(=O)NC(C)(C)c2nc(C(=O)NCc3ccc(F)cc3)c(O)c(=O)n2C)o1 | -18.2% (inactive) |
| O=C(NC1CC1)c1ccc(-c2ccccc2)cc1 | -5.32% (inactive) |
